Here are results for 87 molecules from PubChem BioAssay AID504652 (National Center for Advancing Translational Sciences (NCATS), 2011).

Values joined by “and” are separate entries in the source; they are usually repeats but may differ in a detail not shown here. Identical values can stand only once. Hit rate of the full screen: of about 360,000 compounds, about 11,000 (3.1%) were called active. The sample holds actives, similar compounds and a random draw of the others, so the mix is not that of the screen. Cut-off read from the data, not from the text of the source: active = activity change below about -30%; inactive = the rest. Some compounds were tested as several samples or in several runs, with calls that do not always agree.
% is set by controls: 0 for no effect and ±100 for the full control effect.

Sequence of D(1A) dopamine receptor (Homo sapiens) (P21728 whole entry, looked up): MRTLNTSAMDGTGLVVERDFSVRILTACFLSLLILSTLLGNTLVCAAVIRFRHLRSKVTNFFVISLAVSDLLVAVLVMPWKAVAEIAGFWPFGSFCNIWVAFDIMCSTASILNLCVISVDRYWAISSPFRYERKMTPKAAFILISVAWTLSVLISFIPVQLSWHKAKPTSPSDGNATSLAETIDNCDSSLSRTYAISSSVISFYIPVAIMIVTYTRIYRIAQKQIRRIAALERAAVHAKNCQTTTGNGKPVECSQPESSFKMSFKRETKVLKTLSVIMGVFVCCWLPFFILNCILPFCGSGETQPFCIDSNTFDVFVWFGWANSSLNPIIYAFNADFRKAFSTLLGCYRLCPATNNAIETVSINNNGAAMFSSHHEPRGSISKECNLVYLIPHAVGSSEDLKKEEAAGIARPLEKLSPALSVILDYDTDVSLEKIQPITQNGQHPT

In the assay the target is D(1A) dopamine receptor (Homo sapiens) (UniProt P21728). Nature of the assay: Antagonist of Human D 1 Dopamine Receptor: qHTS. The note with it: HEK293 TREx D1 cells, calcium flux, dopamine EC80; at 10 µM; stronger effect = lower value. In a few lines:
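Antagonism measured as reduced calcium response to an EC80 dopamine addition following 180 s compound pre-read; cells were inducible HEK293 Trex D1 plated overnight at 30 C, read kinetically at 1 cycle/sec.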
With `O=C(CN1C(=O)NC2(CCCC2)C1=O)OCCOc1ccc(F)cc1`, the activity change, negative = inhibition is -6.87% (inactive).

Turning to `CCN(CCCNC(=O)c1cc2c(=O)n(CC)c3ccccc3c2s1)Cc1ccccc1`, the activity change, negative = inhibition was 11.6% (inactive).

Take `O=C(CC1NCCc2ccccc21)Nc1cccc(Cl)c1` (configuration not stated): the activity change, negative = inhibition is -31.7% (active).

In the case of `Cc1ccccc1CNC(=O)CCCn1nc(C)c2sc3ccccc3c2c1=O`, the activity change, negative = inhibition was -0.115% (inactive).

For `Cc1c(C(=O)N(C)C)sc2c1c(=O)n(-c1ccc(F)cc1)c(=O)n2CC(=O)N(C)c1ccccc1`, the activity change, negative = inhibition is -0.832% (inactive).

Consider `O=C(CN1C(=O)CCn2nc(-c3ccccc3)cc21)NCc1ccccc1`, for which the activity change, negative = inhibition was -7.67% (inactive).

Consider `Cc1ccc(CN2COc3cc(C)c4c(oc(=O)c5ccccc54)c3C2)cc1`, for which the activity change, negative = inhibition is 3.2% (inactive).

As to `Cc1c(Cl)cccc1NC(=O)C1CCCN(c2ncnc3onc(C)c23)C1` (configuration not stated), the activity change, negative = inhibition was -3.12% (inactive).

Consider `CCc1cccc(NC(=O)Cn2nc(CC)n3c(cc4cc(C)ccc43)c2=O)c1`, for which the activity change, negative = inhibition was 4.91% (inactive).

Consider `O=C(Nc1ccc2oc(-c3ccc(O)c(Br)c3)nc2c1)c1cc2ccccc2o1`, for which the activity change, negative = inhibition was -6.68% (inactive).

On to `Cc1ccc(C)c(N2CCN(C(=O)CCc3c(C)nc4c(c3C)c(=O)n(C)c(=O)n4C)CC2)c1`, for which the activity change, negative = inhibition is 7.99% (inactive).

Consider `CCOC(=O)N1CCN(S(=O)(=O)c2ccc(Br)cc2)CC1`, for which the activity change, negative = inhibition was -1.63% (inactive).

On to `COC(=O)c1cc(NC(=O)c2cccnc2)ccc1N1CCOCC1`, for which the activity change, negative = inhibition is 1.15% (inactive).

Regarding `COc1ccccc1CNC(=O)COC(=O)c1sc(C)nc1C`, the activity change, negative = inhibition is -37.9% (active).

As for `COc1ccc(OC)c(CNC(=O)CN2C(=O)CCn3nc(-c4cn(C)c5ccccc45)cc32)c1`, the activity change, negative = inhibition was 9.51% (inactive).

As to `Cc1ccc(NC(=O)CN2c3ccccc3S(=O)(=O)c3ccccc32)cc1F`, the activity change, negative = inhibition is -3% (inactive).

With `COc1cccc(CNC(=O)c2ccc3c(c2)N(Cc2ccc(C(F)(F)F)cc2)C(=O)c2ccccc2S3)c1OC`, the activity change, negative = inhibition is -2.43% (inactive).

For `COc1ccc(NC(=O)CC(NC(C)c2ccccc2)C(=O)O)cc1` (configuration not stated), the activity change, negative = inhibition was -21.7% (inactive).

On to `COc1ccc(CCNC(=O)c2ccccc2OCc2ccccc2)cc1`, for which the activity change, negative = inhibition was -35% (active).

As to `COC(=O)c1cc(S(=O)(=O)N2CCN(c3cc(Cl)ccc3C)CC2)c[nH]1`, the activity change, negative = inhibition is 5.54% (inactive).

As to `CCOc1ccc(C(=O)NC(=S)Nc2ccc(NC(=O)C(C)C)cc2)cc1[N+](=O)[O-]`, the activity change, negative = inhibition was -38.8% (active).

For the molecule `COC(=O)c1ccc(C2C(C(=O)Nc3ccccc3)=C(C)Nc3nc4ccccc4n32)cc1` (configuration not stated), the activity change, negative = inhibition is 6.56% (inactive).

On to `Cc1ccc([C@@H]2CC=C(C(=O)O)[C@H](c3cccc(Cl)c3)N2S(=O)(=O)c2ccc(C)cc2)cc1`, for which the activity change, negative = inhibition is -12.2% (inactive).

As for `Cn1c(=O)c2c(SCC(=O)N3CCc4ccccc43)nc(-c3ccc(Cl)cc3)nc2n(C)c1=O`, the activity change, negative = inhibition is -4.79% (inactive).

For the molecule `O=C(O)c1ccc(Cn2c(SCc3ccc(F)cc3)nc3ccncc32)cc1`, the activity change, negative = inhibition is 11.2% (inactive).

For `O=S(=O)(NCCc1ccc(F)cc1)c1cccc2cccnc12`, the activity change, negative = inhibition is -44.7% (active).

For the molecule `CCOc1cc(C)c(S(=O)(=O)NCc2ccccn2)cc1C`, the activity change, negative = inhibition is -15% (inactive).

Consider `O=C(O)CCC(=O)N(Cc1ccccc1)Cc1ccccc1`, for which the activity change, negative = inhibition is -11.6% (inactive).

As to `CSc1ccc(CCNC(=O)c2cnn(-c3ccccc3)c2-n2cccc2)cc1`, the activity change, negative = inhibition was 1.42% (inactive).

Consider `COc1ccc(CNC(=O)CC2Oc3ccc(C)cc3NC2=O)cc1` (configuration not stated), for which the activity change, negative = inhibition was 14% (inactive).

Turning to `COc1ccc(C(=O)Nc2cccc(C(=O)OCc3cc(=O)n4c5c(sc4n3)CCCC5)c2)cc1`, the activity change, negative = inhibition was -2.93% (inactive).

On to `O=C(CSc1oc(-c2ccccc2)nc1S(=O)(=O)c1ccc(Br)cc1)NC1CCCCC1`, for which the activity change, negative = inhibition is 8.79% (inactive).

With `O=C(NCc1ccccc1CN1CCCC1)c1cccc(S(=O)(=O)Nc2ccc(F)cc2)c1`, the activity change, negative = inhibition was 2.42% (inactive).

With `CCC(=O)N1CCc2cc(S(=O)(=O)NC(C(=O)N3CCc4ccccc4C3)C(C)C)ccc21` (configuration not stated), the activity change, negative = inhibition is -32.3% (active).

With `O=C(c1ccco1)N1CCN(C(=O)C2CC(c3ccc(F)cc3)=NO2)CC1` (configuration not stated), the activity change, negative = inhibition is -3.06% (inactive).

As to `COc1ccc(-c2ccc(CNCCCN3CCOCC3)o2)cc1Cl`, the activity change, negative = inhibition was -8.26% (inactive).

`Cc1ccc2[nH]c(=O)c(CN(CCCN(C)C)C(=O)Nc3cccc(Cl)c3)cc2c1`: the activity change, negative = inhibition is -39.7% (active).

`CCN(Cc1ccccc1)S(=O)(=O)c1ccc2c(c1)CCCN2C(C)=O`: the activity change, negative = inhibition was -20% (inactive).

Consider `COc1cc(C(=O)OCc2ccc([N+](=O)[O-])cc2)cc(OC)c1OC`, for which the activity change, negative = inhibition is -36.8% (active).

As to `COc1ccc(CNC(=O)c2ccc3c(O)c(S(=O)(=O)c4ccccc4)c(=O)[nH]c3c2)cc1`, the activity change, negative = inhibition was 5.97% (inactive).

Regarding `CCc1nn(CCCN2CCN(c3cccc(Cl)c3)CC2)c(=O)n1CCOc1ccccc1`, the activity change, negative = inhibition was -25.8% (inactive) and -41.5% (active).

For the molecule `CCOC(=O)c1ccc(NC(=O)Cn2c(=O)n(-c3ccc(C)cc3)c(=O)c3c2cnn3C)cc1`, the activity change, negative = inhibition was -7.04% (inactive).

With `COc1cccc(CNC(=O)CCC(=O)N2CC3CCCN3c3ccccc32)c1` (configuration not stated), the activity change, negative = inhibition was -1.97% (inactive).

As to `CCNS(=O)(=O)c1ccc(NC(=O)Nc2cccc(OC)c2)cc1`, the activity change, negative = inhibition is -47.6% (active).

Regarding `Cc1ccc(Cl)cc1NC(=O)/C(C#N)=C\c1cn(Cc2ccc(F)cc2)c2ccccc12`, the activity change, negative = inhibition was -3.88% (inactive).

Take `COc1cc(NC(=O)CCS(=O)(=O)c2ccc3c(c2)oc(=O)n3C)cc(OC)c1`: the activity change, negative = inhibition was -5.28% (inactive).

Turning to `Cc1nc2ccc(S(=O)(=O)NC(C(=O)NCc3ccccc3Cl)C(C)C)cc2s1` (configuration not stated), the activity change, negative = inhibition is 18.5% (inactive).

Take `CCN1CCN(Cc2c(O)ccc3c(=O)c(-c4ccc(OC)c(OC)c4)c(C(F)(F)F)oc23)CC1`: the activity change, negative = inhibition is 10.8% (inactive).

Turning to `CCC(=O)N1CCc2cc(CNS(=O)(=O)c3ccc(Br)s3)ccc21`, the activity change, negative = inhibition was -7.89% (inactive).

Consider `COc1ccc(C)cc1NC(=O)CSc1ccc(Cl)cc1`, for which the activity change, negative = inhibition was 3.7% (inactive).

In the case of `O=C(NCC1CCCO1)c1ccc(S(=O)(=O)Nc2ccc(F)cc2)cc1` (configuration not stated), the activity change, negative = inhibition was -8.93% (inactive).

With `CC(C)(C)NC(=O)/C(=C/c1cccnc1)NC(=O)c1ccco1`, the activity change, negative = inhibition is -13.6% (inactive).

Regarding `Cc1cc(C(=O)NC2CCN(Cc3ccccc3)CC2)n[nH]1`, the activity change, negative = inhibition is -5.73% (inactive).

Take `CC(NC(=S)Nc1ccccc1)C1COc2ccccc2O1` (configuration not stated): the activity change, negative = inhibition is -14.2% (inactive).

For the molecule `COc1ccc(C(F)(F)F)cc1NC(=O)c1sc2nc(-c3cccs3)ccc2c1N`, the activity change, negative = inhibition is -1.54% (inactive).

With `O=C(CSc1ccccc1)Nc1ccc(C(=O)Nc2cccc(O)c2)cc1`, the activity change, negative = inhibition is -29.1% (inactive).

Consider `COc1ccc(S(=O)(=O)N(CC(=O)NCc2ccco2)c2ccc(F)cc2)cc1`, for which the activity change, negative = inhibition is -3.07% (inactive).

Take `Nc1nc(CC(=O)CSc2ccc(Cl)cc2)nc(Nc2ccc(F)cc2)n1`: the activity change, negative = inhibition is -8.8% (inactive).

Regarding `Cc1cccc(N2CCN(C(=O)c3ccc4c(c3)CCN4S(=O)(=O)c3ccccc3)CC2)c1C`, the activity change, negative = inhibition is -15.6% (inactive).

For `O=S(=O)(NCC(c1ccccc1)N1CCc2ccccc21)c1ccccc1` (configuration not stated), the activity change, negative = inhibition was 6.46% (inactive).

In the case of `CC1CCC(NC(=O)CNC(=O)c2ccc3ccccc3c2)CC1` (configuration not stated), the activity change, negative = inhibition was -16.3% (inactive).

As for `Cc1ccc(C)c(N2CCN(S(=O)(=O)c3ccc4c(c3)C(C(C)C)C(=O)N4)CC2)c1` (configuration not stated), the activity change, negative = inhibition is -23.5% (inactive).

Turning to `N/C(=N\OC(=O)Nc1ccccc1)c1ccno1`, the activity change, negative = inhibition was -30.9% (active).

Regarding `CCOc1ccc(N2CC(C)Cn3c2nc2c3c(=O)n(Cc3c(F)cccc3Cl)c(=O)n2C)cc1` (configuration not stated), the activity change, negative = inhibition was -2.48% (inactive).

`Cc1nc2sc(C)c(C)n2c(=O)c1S(=O)(=O)NCCc1ccc(Cl)cc1`: the activity change, negative = inhibition was -2.78% (inactive).

Turning to `COc1cc(NC(=O)c2cc([N+](=O)[O-])ccc2Br)ccc1NC(=O)c1ccco1`, the activity change, negative = inhibition was -45.2% (active).

Turning to `CC(Nc1nc(N2CCOCC2)nc2ccccc12)c1ccccc1` (configuration not stated), the activity change, negative = inhibition was -48.3% (active).

Turning to `COc1ccc(-n2c(=O)c3ccccc3n(Cc3ccccc3Cl)c2=O)cc1`, the activity change, negative = inhibition was -11.1% (inactive).

`COc1ccc(-c2noc(-c3ccc(N4CCN(c5ccccc5)CC4)c([N+](=O)[O-])c3)n2)cc1OC`: the activity change, negative = inhibition was -6.01% (inactive).

Take `Cc1ccc(O)c(NC(=O)CCS(=O)(=O)c2nc(-c3ccc4c(c3)OCO4)cc(C(F)(F)F)n2)c1`: the activity change, negative = inhibition was -20.8% (inactive).

On to `CCN(Cc1ccccc1)S(=O)(=O)c1cc(C(=O)O)ccc1OC`, for which the activity change, negative = inhibition is 27.7% (inactive).

Turning to `O=C(CCc1nc(CN2CCN(S(=O)(=O)c3ccc(Br)cc3)CC2)no1)N1CCCCC1`, the activity change, negative = inhibition was -0.355% (inactive).

Consider `Nc1cc(N)nc(SCC(=O)Nc2cccc(S(=O)(=O)N3CCCCC3)c2)n1`, for which the activity change, negative = inhibition is -7.32% (inactive).

`CC(C)(C)c1ccc(C(CC(=O)O)NS(=O)(=O)Cc2ccccc2)cc1` (configuration not stated): the activity change, negative = inhibition is -2.49% (inactive).

Take `O=S(=O)(c1ccc(SCc2ccc(Br)cc2)nc1)N1CCOCC1`: the activity change, negative = inhibition was -43.1% (active).

Turning to `Cc1ccccc1Nc1nn2c(=O)c3ccc(C(=O)NCCc4ccc(Cl)cc4)cc3nc2s1`, the activity change, negative = inhibition is -2.1% (inactive).

As to `Cc1ccc(C2CCN(C(=O)c3cnn(-c4ccccc4Cl)c3C3CCN(C(=O)OC(C)(C)C)CC3)C2)cc1` (configuration not stated), the activity change, negative = inhibition was 6.31% (inactive).

For the molecule `CCOC(=O)CSC1=Nc2ccccc2C2=NC(CCC(=O)NCc3ccc(F)cc3)C(=O)N12` (configuration not stated), the activity change, negative = inhibition is 7.77% (inactive).

In the case of `CSc1ccccc1C(=O)Nc1cccc(C(C)=O)c1`, the activity change, negative = inhibition was -13.7% (inactive).

Take `Cc1ccc(CCNC(=O)c2ccc3c(c2)nc2n3CCC(C)C2)cc1` (configuration not stated): the activity change, negative = inhibition was -13.4% (inactive).

For the molecule `CC(CCCc1ccccc1)NC(=O)c1nn(-c2ccc(Cl)cc2)nc1CO` (configuration not stated), the activity change, negative = inhibition was 3.03% (inactive).

Take `COc1ccc(CNC(=O)c2ccc3c(c2)nc2n3CCOC2)c(OC)c1`: the activity change, negative = inhibition is 1.06% (inactive).

As to `Nc1nc(COC(=O)CCC(=O)c2ccc(Cl)cc2)nc(Nc2ccccc2)n1`, the activity change, negative = inhibition is -34.3% (active).

With `COc1ccc(-c2cc(-c3ccc(F)cc3)nc3c2COc2ccccc2-3)cc1`, the activity change, negative = inhibition is 10.1% (inactive).

Take `COc1cccc(Cn2cc(/C=N/NC(=O)c3cc(O)cc(O)c3)c3ccccc32)c1`: the activity change, negative = inhibition is 3.21% (inactive).

As for `COc1ccc(OC)c(S(=O)(=O)Nc2c(C)nn(C)c2C)c1`, the activity change, negative = inhibition is 2.31% (inactive).

In the case of `Cc1cc(F)ccc1NC1(c2ccccc2)C(=O)c2ccccc2C1=O`, the activity change, negative = inhibition is -5.68% (inactive).
